Data as given in PubChem BioAssay (EPA / NIEHS).
Inconclusive results are not listed. Calls of active or inactive are those of the source. The calls were made as follows: active = hit-call score of the fitted dose curve at least 0.9, where 1 is the maximum; inconclusive = response in the unintended direction; inactive = score below 0.9.

Assay: CCTE_Shafer_MEA_dev_active_electrodes_number: CCTE's Neural Network Formation Assay for Number of Active Electrodes, Shafer Lab (AID 2284040);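 as to AC50: potency for loss of active electrodes versus DMSO so lower counts are hits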
Method: CCTE_Shafer_MEA_dev assay is conducted using Axion Biosystems 48 well microelectrode array (MEA) plates and Maestro recording system. Each well of the MEA plate contains a grid of 16 microelectrodes embedded in the culture surface. Electrically active cells, such as neurons, can be cultured over the electrodes, and electrical activity in these cells can be recorded extracellularly. The spontaneous firing of neurons is captured from each electrode on a microsecond timescale providing both temporally and spatially precise data. […] The CCTE_Shafer_MEA_dev assay uses primary cultures of rat cortical neurons. Recordings are made on days post-plating 5, 7, 9 and 12. As these cultures mature over time, neural networks develop functional activity and form cohesive networks in which electrical activity can be highly coordinated. CCTE_Shafer_MEA_dev_active_electrodes_number is 1 of 19 assay components of the CCTE_Shafer_MEA_dev assay. It measures the number of electrodes in a well with a mean firing rate of at least 5 spikes (action potential firings) per minute during a recording in a microelectrode array (MEA) using Axion Biosystems Maestro 768 channel amplifier with the AxIS adaptive spike detector. To collapse across multiple recordings made on days post-plating 5, 7, 9 and 12, the trapezoidal area-under-the-curve of the component is calculated.Data from the assay component CCTE_Shafer_MEA_dev_active_electrodes_number was analyzed into 1 assay endpoint. This assay endpoint, CCTE_Shafer_MEA_dev_active_electrodes_number, was analyzed in the negative analysis fitting direction relative to DMSO as the negative control and baseline of activity. Using a type of functional reporter, gain or loss-of-signal activity can be used to understand electrical activity.
On the day prior to culture, each well was coated thoroughly with 150 uL of 0.05% polyethyleneimine (PEI, Sigma Cat P3143) in 50 mM HEPES (Sigma Cat H7523) at a pH of 8. The plate was incubated at 37C for one hour. PEI was rinsed out with 500 uL of sterile water three times. Plates were stored at 4C until the day of culture. This culture was plated at a seeding density of 1.5 x 10^5 cells/well on a 48-well MEA plate, prepared as described above. Cells were administered via a 25 uL media/laminin ([…]; Sigma Cat L2020-1MG) drop directly onto the microelectrode array, as adding the cells with the laminin results in better attachment than pre-coating with laminin. After 2 hours, an additional 475 uL of cortical media was added and the cells returned to the incubator. Exposure starts at day 0 of plating and is continued over twelve days of network development until the experiment is terminated. Cells are fed with fresh medium on DIV 5 and 9, following the recordings on those days. The entire volume of media in the well is exchanged and any vehicle or compound treatment is renewed. Complete details are found in OP-NHEERL/ISTD/SBB/TJS/2015-03-r0 (available on request, email shafer.tim@epa.gov). Measurement of the electrical activity is non-invasive, and recordings can be made from the same plate over multiple different days of the culture. In cortical neurons, this allows for the measurement of extracellular action potentials over the period during which networks form in the MEA plate.

Row | Compound | outcome | AC50
1 | Nc1nc2ncc(CNc3ccc(C(=O)N[C@@H](CCC(=O)O)C(=O)O)cc3)nc2c(=O)[nH]1 | inactive | –
2 | O=P(OC(CCl)CCl)(OC(CCl)CCl)OC(CCl)CCl | inactive | –
3 | Cn1c(=O)c2c(ncn2C)n(C)c1=O | inactive | –
4 | NC(=O)NO | inactive | –
5 | CNCc1ccc(NC(=O)c2c[nH]c3c2C(=O)CCC3)cc1 | – | 1980 nM (active)
6 | COc1ccc(-n2nc(C(F)F)cc2-c2ccc(S(C)=O)cc2)cc1 (stereo not given) | – | 10000 nM (active)
7 | CC[C@H]1OC(=O)[C@H](C)[C@@H](O[C@H]2C[C@@](C)(OC)[C@@H](O)[C@H](C)O2)[C@H](C)[C@@H](O[C@@H]2O[C@H](C)C[C@H](N(C)C)[C@H]2O)[C@](C)(O)C[C@@H](C)C(=O)[C@H](C)[C@@H](O)[C@]1(C)O | inactive | –
8 | CCC(C)(C)C(=O)O[C@H]1C[C@@H](C)C=C2C=C[C@H](C)[C@H](CC[C@@H]3C[C@@H](O)CC(=O)O3)[C@H]21 | – | 801 nM (active)
9 | O=C1CCC(N2C(=O)c3ccccc3C2=O)C(=O)N1 (stereo not given) | inactive | –
10 | CC[C@H](C)C(=O)O[C@H]1C[C@@H](C)C=C2C=C[C@H](C)[C@H](CC[C@@H]3C[C@@H](O)CC(=O)O3)[C@H]21 | – | 1760 nM (active)
